# Compound activity as filed in PubChem BioAssay.
# Rows were chosen to be rich in hits. Some 3.1% of all compounds tested hit in one or more screens of this group.
# FAS TE block = blocks the thioesterase domain of human fatty acid synthase | P49327 | recombinant FAS-TE, OMFH fluorogenic substrate, fluorescence endpoint | inhibition, % at 15 µM | 360,000 tested, 0.67% active | AID 602261;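 active = compounds whose normalised, plate-corrected inhibition of enzyme fluorescence in the single-dose primary screen is 50% or more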;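 note: 0% = DMSO with enzyme and 100% = substrate without enzyme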
# SUMO Mot1 rescue = blocks SUMOylation pathway, rescuing yeast Mot1-301 growth. S. cerevisiae Mot1-301 growth rescue, ATP luminescence, 38.5C; percent above DMSO median, 100 means doubled. growth rescue, % at 18.8 µM. 320,000 tested, 1% active. AID 2716;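 active = every valid replicate shows activation above 250% relative to neutral control wells; inactive = the rest, any valid replicate at or below 250%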;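 note: OY570 slx delta 5 strain wells were the positive control but not used for scaling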
# ATG4B inh = ATG4B (human) cysteine protease inhibition; 340,000 tested, 0.51% active; Q9Y4P1; inhibition, % at 8.33 µM; ATG4B cleavage of LC3-PLA2, NBD-HPC fluorescence, 1 h; in the data active = inhibition above about 40%
# Target sequence (Q9Y4P1 whole entry, looked up): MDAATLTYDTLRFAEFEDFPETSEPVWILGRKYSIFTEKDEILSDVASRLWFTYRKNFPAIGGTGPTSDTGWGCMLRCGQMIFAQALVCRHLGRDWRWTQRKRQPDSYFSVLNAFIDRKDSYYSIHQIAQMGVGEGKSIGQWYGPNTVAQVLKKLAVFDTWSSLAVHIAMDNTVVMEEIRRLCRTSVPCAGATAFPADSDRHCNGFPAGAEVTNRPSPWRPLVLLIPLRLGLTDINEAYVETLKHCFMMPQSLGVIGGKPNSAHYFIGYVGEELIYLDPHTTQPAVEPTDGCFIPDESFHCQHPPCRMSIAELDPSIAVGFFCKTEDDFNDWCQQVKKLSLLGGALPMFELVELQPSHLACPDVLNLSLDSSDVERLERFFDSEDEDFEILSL
# NadD block = inhibitors of Staphylococcus aureus NadD; 360,000 tested, 0.78% active; AID 602399; inhibition, % at 20 µM; purified NadD enzyme, colorimetric absorbance read-out; in the data active = inhibition above about 26%
# Calb FLC = C. albicans growth modulation with fluconazole; 300,000 tested, 0.57% active; C. albicans CaCi-2 (fluconazole-resistant clinical isolate) + fluconazole, Alamar Blue growth, 48 h; growth inhibition, % (concentration not given with the values);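 active = growth inhibition above about 58% in most replicates, limit read from the data, passing the limit was not always enough; inconclusive = exactly half the replicates above a set limit; inactive = most replicates below a set limit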;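 note: all wells also contain fluconazole at 8 µg/ml as a sub-toxic cotreatment; 0% = median of DMSO wells and 100% = median of geldanamycin control wells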
# ATG4B conf = confirmation of human ATG4B inhibitors | 320 tested, 92% active | AID 504757 | inhibition, % at 8.33 µM | ATG4B protease fluorescent substrate cleavage assay | shares compounds with ATG4B inh; in the data active = inhibition above about 39%
# PLA2 counter = PLA2 (human) inhibition in ATG4B counter-screen | shares compounds with ATG4B inh | purified PLA2, NBD-C6-HPC fluorescence, 45 min | inhibition, % at 8.33 µM | 1,600 tested, 66% active; in the data active = inhibition above about 50%
# Target sequence (P04054 whole entry, looked up): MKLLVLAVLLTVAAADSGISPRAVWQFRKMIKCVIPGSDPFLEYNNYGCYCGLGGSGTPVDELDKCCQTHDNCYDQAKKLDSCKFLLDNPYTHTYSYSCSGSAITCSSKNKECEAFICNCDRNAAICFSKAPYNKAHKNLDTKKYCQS
# Numbers without * were called inactive; ? = inconclusive; nt = not tested or not shown.
SMILES,FAS TE block,SUMO Mot1 rescue,ATG4B inh,NadD block,Calb FLC,PLA2 counter,others
CN(CC(=O)NCC1CCCO1)S(=O)(=O)c1cc(Cl)ccc1Cl (stereo not given),-2,23,93*,-1,-2,2,
O=C1C=CC(=Nc2ccc(F)cc2)O1,4,nt,2,1,nt,nt,
Cc1sc2nc(C3CC3)nc(SCC(=O)N3c4ccccc4CC3C)c2c1C (stereo not given),4,9,68*,8,23,85*,
COc1cc2c(cc1NC(=O)C(C)Sc1ccc(NC(C)=O)cc1)oc1ccccc12 (stereo not given),27,7,44*,-7,4,39,ATG4B conf=91*
C/C(N)=C(/C#N)C(=O)CSc1nc2ccccc2c(=O)n1-c1ccc(C)c(Cl)c1,-5,5,47*,7,-6,49,
O=C(Oc1c(-c2ccccc2)c(=O)n2c3c(cccc13)CC2)c1cccc([N+](=O)[O-])c1,32,2,28,2,-2,nt,
COc1ccc(-c2cc(C)nc(SCc3cccc(C(=O)O)c3)n2)cc1,-9,-7,10,7,-14,nt,
Nc1nc2ncc(C(=O)c3cc(Cl)cc(Cl)c3O)cc2s1,12,305,8,27,-5,nt,
CCCN1CCC(NC23CC4CC(CC(C4)C2)C3)CC1,nt,-30,nt,nt,-5,nt,
COc1ccc(CNc2ccc(-c3ccccc3OC)nn2)cc1,-1,2,48*,10,-19,3,
Cc1cc(Nc2cccc(Cl)c2)nc(NCc2ccccc2)n1,26,-23,36,8,?,nt,
Cc1ccccc1/C=C1\CCCc2ccccc2C1=O,18,-15,53*,1,7,61*,
COC(=O)[C@]1(Cc2ccccc2)N[C@H](c2ccc(SC3CCCCC3)c(OC)c2)[C@@H]2C(=O)N(C)C(=O)[C@@H]21,33,-10,-12,1,nt,nt,
Cc1ccc(O)c(N=Cc2cc(Cc3ccccc3)cc([N+](=O)[O-])c2O)c1,10,nt,79*,54*,98*,76*,
NC(=O)C1CCCCc2c1[nH]c1ccc(Cl)cc21 (stereo not given),1,-22,56*,-9,-4,51*,
Cc1cc(NC(=O)c2cccc(S(=O)(=O)N3CCCCC3)c2)no1,-1,19,-1,-6,-15,nt,
CC(C)c1ccc(NC2CCCN(C(=O)c3cnn(C(C)C)c3)C2)cc1 (stereo not given),-6,156,45*,0,-21,49,ATG4B conf=53*
CCCCOC(=O)C[N+](C)(C)CCOC1CC2CCC1(C)C2(C)C (stereo not given),5,-7,6,1,?,nt,
O=S(=O)(Cc1ccccc1)N1CCCC(c2nc(-c3ccc(F)cc3)no2)C1 (stereo not given),26,14,9,-11,4,nt,
O=C1CC(c2ccccc2Cl)CC(O)=C1C=Nc1ccccc1 (stereo not given),20,28,53*,-2,-13,53*,
CCN(Cc1ccc2c(c1)OCCO2)C(=O)CSc1nc(C)nc2sc(C)c(C)c12,22,-3,47*,3,nt,68*,
Cc1onc(-c2ccccc2)c1CNC(=O)Nc1cccc(Cl)c1,21,97,46*,-4,-36,44,ATG4B conf=73*
Cc1cccc(NC(=O)CSc2nc(=O)n(CCCN3CCOCC3)c3c2CCCC3)c1C,-6,nt,nt,1,nt,nt,
COC(=O)c1ccc(NC(=S)NC2CCc3ccccc32)cc1 (stereo not given),11,25,48*,-10,-8,56*,
CCN(CC(=O)NCc1ccc(F)cc1)C(=O)c1cccc(S(=O)(=O)N(C)c2ccc(OC)cc2)c1,9,nt,-2,0,nt,nt,
SMILES,FAS TE block,SUMO Mot1 rescue,ATG4B inh,NadD block,Calb FLC,PLA2 counter,others
O=C1/C(=C\c2cc([N+](=O)[O-])ccc2O)SC(=S)N1Cc1ccc(Cl)cc1,-39,74,52*,-2,86*,51*,
CN(Cc1cccc(F)c1)C(=O)c1ccccc1Sc1ccccc1C#N,12,-17,4,-6,5,nt,
CCOC(=O)C(=NC(C)CC)NNc1cccc(C(F)(F)F)c1 (stereo not given),19,29,40*,-7,-5,4,
CC(=O)c1c(N2CCN(c3cccc(Cl)c3)CC2)nc(=S)n(-c2ccccc2)c1C,-2,2,13,21,1,nt,
O=C(O)CN1C(=O)/C(=C\c2cc(Br)ccc2OCc2ccc(Cl)cc2)SC1=S,32,11,52*,6,0,30,ATG4B conf=53*
CCC(C)(C)C1CCC2(CC1)NC(=O)N(CC(=O)NCCc1ccc(OC)c(OC)c1)C2=O (stereo not given),15,5,-21,-11,nt,nt,
CC(=O)NC(c1ccco1)c1cc(F)c2cccnc2c1O (stereo not given),-1,-1,2,1,nt,nt,
Cc1cccc(C)c1-n1nnnc1C1(C)CCC(=O)N1Cc1cccc(C(F)(F)F)c1 (stereo not given),8,nt,nt,-3,nt,nt,
COc1ccccc1Nc1nc(-c2sc(NC(=O)C(C)(C)C)nc2C)cs1,0,-5,-30,14,4,nt,
CC(C)c1ccc(NC2CCCN(C(=O)c3cccs3)C2)cc1 (stereo not given),8,-3,76*,0,4,73*,
CCc1nnc(NS(=O)(=O)c2ccc(NC(=O)c3ccccc3)cc2)s1,-1,10,-10,1,2,nt,
Cc1cc(F)ccc1NCC(=O)Nc1ccccc1Br,0,16,6,1,6,nt,
C=CCN1C(c2cccc(C(F)(F)F)c2)=CS/C1=C(/C#N)c1nnc(N2CCOCC2)n1-c1ccccc1,4,-6,50*,14,-7,55*,
CC1(C)CC(=O)C2=C(C1)N=C1SCCC(=O)N1C2c1cccc([N+](=O)[O-])c1 (stereo not given),6,4,0,-8,-10,nt,
COc1ccc(S(=O)(=O)Nc2ccccc2N2CCOCC2)cc1OC,-7,-10,-6,0,nt,nt,
COc1ccc(-c2csc(NC(=O)c3ccc(C(C)(C)C)cc3)c2C(=O)O)cc1,nt,30,47*,nt,45,53*,
COC(=O)c1c(NC(=O)C2Cc3ccccc3C(=O)O2)sc2c1CCCC2 (stereo not given),14,16,49*,6,45,29,ATG4B conf=83*
CC(C)(C)C(=O)Nc1nnc(CSCc2ccccc2F)s1,2,9,40*,1,-9,40,ATG4B conf=59*
Cc1cccn2c(=O)c3cc(C#N)c(=NC(=O)c4cccs4)n(CC(C)C)c3nc12,16,-26,4,14,-6,nt,
Cc1ccc(C(=O)NNC(=S)Nc2cccc(Cl)c2Cl)cc1[N+](=O)[O-],35,26,48*,4,19,34,ATG4B conf=78*
Cc1cc(S(=O)(=O)NCc2ccncc2)c(C)cc1Br,5,-6,0,-1,7,nt,
